Compound activity: PubChem BioAssay, National Center for Advancing Translational Sciences (NCATS)
In the library only some 21% were active in any assay of this set; here they are far more common.
Shiga toxin inh – A qHTS for Small Molecule Inhibitors of Shiga Toxin; AID 2315, 2010; inhibition, % at 38.7 µM; Vero cells, Shiga toxin protein synthesis inhibition reporter; 290,000 tested, 9.2% active; in the data active = inhibition mostly above about 28%, no sharp cut-off; inactive = mostly below about 43%
Pf growth 48h – Primary qHTS for delayed death inhibitors of the malarial parasite plastid, 48 hour incubation; 310,000 tested, 5.9% active; P. falciparum luciferase growth in erythrocytes, 48 h; Potency, µM (top dose mostly 28.7 µM), usual class: inhibitors; active = well fitted inhibition curve with a large enough effect; inconclusive = small, poorly fitted or top-dose-only effect, or another doubt; inactive = no such curve, though single readings can be large or run the other way
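Luminescence readout; reporter = integrated firefly luciferase in P. falciparum. RBC culture at 2% hematocrit, 0.1% parasitemia final, 37 C/5% CO2; decreased signal taken as growth inhibition.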
SARS PLpro yeast – qHTS of Yeast-based Assay for SARS-CoV PLP; S. cerevisiae expressing SARS-CoV PLpro, growth rescue; Potency, µM (titrated, usually from 32.9 µM), most hits filed as activators; 330,000 tested, 0.19% active; also: nearly all actives have a fitted effect of over 55% in size
Pf growth 96h – Primary qHTS for delayed death inhibitors of the malarial parasite plastid, 96 hour incubation. P. falciparum luciferase reporter growth, 96 h. Potency, µM (highest dose often 28.7 µM), most hits filed as inhibitors. 320,000 tested, 6.9% active. AID 504834, 2011; active = well fitted inhibition curve with a large enough effect; inconclusive = small, poorly fitted or top-dose-only effect, or another doubt; inactive = no such curve, though single readings can be large or run the other way
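Two parasite generations (96 h, 37 C, 5% CO2) of compound exposure in infected erythrocytes (0.05% parasitemia, 2% hematocrit). Luciferase-reporter P. falciparum; decreased luminescence indicates inhibited growth, aimed at apicoplast-acting delayed death.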
NS1 function inh – qHTS Assay for Inhibitors of Influenza NS1 Protein Function | Potency, µM (doses to about 46.1 µM) | 270,000 tested, 0.4% active; also: actives are rising curves; nearly all actives have a fitted effect of over 50% in size
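OD600 was taken as the measure of yeast growth restored by compound in an NS1-expressing S. cerevisiae strain. Cells had been washed out of glucose medium and diluted 1:100 into galactose -URA medium, pH 6.0.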
CHX counter – Cycloheximide Counterscreen for Small Molecule Inhibitors of Shiga Toxin. cell reporter, cycloheximide protein synthesis inhibition counterscreen. max response, %. 300,000 tested, 12% active; in the data active = max response mostly above about 13%, no sharp cut-off; inactive = mostly below about 14%; also: read at 38.3 µM for the half of the compounds with a filed dose
Numbers stand for hits; 0 = inactive; ? = inconclusive; - = no result shown; [ ] = dose if it differs, or a comment. Unless noted, calls follow the shape of the full dose curve.

SMILES	Shiga toxin inh	Pf growth 48h	SARS PLpro yeast	Pf growth 96h	NS1 function inh	CHX counter
Cc1cc2c(c(=O)n1Cc1ccccc1)C1O[C@](CCCCN3C(=O)c4ccccc4C3=O)(Cc3cc(C#N)ccc31)O2	0	?	0[6.58 µM]	?	0	0
O=C(COC(=O)c1ccc(F)cc1F)Nc1ccc2[nH]c(=O)[nH]c2c1	0	0	0	0	0	0
CCS(=O)(=O)N1Cc2ccccc2CC1C(=O)Nc1nc2ccccc2[nH]1 (stereo unspecified)	194	0	0	0	0	34
O=C(c1cc2ccccc2oc1=O)N(c1ccc(Cl)cc1)C1C=CS(=O)(=O)C1 (stereo unspecified)	0	0	0	0	0	0
N#CCCN1CCN(C(=S)c2ccc(-c3ccc(Cl)cc3)o2)CC1	90.6	0	0	?	0	27.9
CS(=O)(=O)N1N=C(c2ccccc2)CC1c1cccs1 (stereo unspecified)	0	0	0	?	0	0
CCOc1ccc(NC(=O)c2nn(C)cc2Br)cc1	0	0	0	?	0	15
CCOC(=O)N1CCN(S(=O)(=O)c2ccc(C(=O)Nc3nc4c(s3)CC(C)CC4)cc2)CC1 (stereo unspecified)	0	?	0	0	0	0
Cc1nn(C2CCS(=O)(=O)C2)c(Cl)c1/C=C/C(=O)OCC(=O)c1cc(C)n(-c2ccc(F)cc2)c1C (stereo unspecified)	0	14.7µM	0	?	?	0
CN(C)c1ccc(/C=N/NC(=O)c2cc(-c3ccc4c(c3)OCO4)n[nH]2)cc1	59.8	0	0	0	0	31.1
Clc1ccc(-n2ncc3c(NCC4CCCO4)ncnc32)cc1 (stereo unspecified)	50	0	0	0	0	40
CS(=O)(=O)c1ccccc1-c1nnc(-c2ccc(Cl)cc2)o1	64	0	0	0	-	19
Cc1ccc(OCC(=O)Nc2ccccc2C(N)=O)cc1	-	0	0	?	0	35
COCCNC(=O)C(=O)NNC(=O)c1ccccc1OC	0	0	0	0	0	0
COc1ccccc1S(=O)Cc1ccc(C(=O)NCCc2ccc(Cl)cc2)o1 (stereo unspecified)	0	-	0	?	0	0
Cc1cc(Cl)c2oc(C(=O)NCC(C)(C)N3CCOCC3)c(C)c2c1	0	?	0	0	0	18
Cc1cc(/C=C2\C(=O)NC(=S)N(C)C2=O)c(C)n1C1CCCCC1	0	0	0	0	0	12.8
COc1ccc(-c2nc3ccccc3c(=O)n2CCOc2cccc(C)c2C)cc1	0	0	0	0	0	0
CCN(C(=O)c1ccccc1)c1ccc([N+](=O)[O-])cc1	0	?	0	8.3µM	0	0
COc1ccc(CNC(=O)c2cc3c(=O)n4cccc(C)c4nc3n(CC3CCCO3)c2=N)cc1 (stereo unspecified)	0	?	0	5.22µM	0	0
CC1(C)CC(NC(=O)c2cccc(S(=O)(=O)Nc3cccc(Cl)c3)c2)CC(C)(C)N1	-	13µM	0	4.7µM	-	-
Cc1ccc2nc3ccc(N4CCCC4)nn3c(=O)c2c1	0	0	0	4.7µM	0	35
Cc1cccc(N2CCN(C(=O)n3ccnc3)CC2)c1C	0	?	0	12µM	0	0
COC(=O)c1c(C)[nH]c(C=O)c1-c1ccccc1	61.7	0	0	0	0	30.5
CCN(CC)CCSc1nc(O)c(Cc2ccccc2)c(=O)n1-c1ccccc1	0	0	0	0	-	0
SMILES	Shiga toxin inh	Pf growth 48h	SARS PLpro yeast	Pf growth 96h	NS1 function inh	CHX counter
O=C(CNC(=O)c1ccccc1F)N/N=C/c1cccnc1	0	0	0	0	0	31
CC1(C(=O)O)CCC(C(=O)Nc2ccc(F)cc2)C1(C)C (stereo unspecified)	0	0	0	0	0	0
Cc1c(F)cccc1NC(=O)CCCCCC1NC(=O)NC1C (stereo unspecified)	0	0	0	0	-	0
CC(=O)Nc1ccc(NC(=O)CN(c2ccc(C34CC5CC(CC(C5)C3)C4)cc2)S(C)(=O)=O)cc1	0	0	0	0	0	0
Cc1ccc(NC(=S)NNC(=O)c2nnn(-c3ccccc3)c2C)cc1	59	0	0	0	0	37
Cc1ccc(CCNC(=O)CN(c2ccc(C)cc2)S(=O)(=O)c2c(C)noc2C)cc1	0	0	0	?	0	0
O=C(COc1ccc2ccc(=O)oc2c1)NCc1ccccn1	0	0	0	0	0	0
CN(C(=O)c1ccc2c(c1)OCO2)C1CCCCC1	36	0	0	0	0	42
Cc1cc(-c2ccccc2)nc(N/N=C/c2ccccc2F)n1	52	0	0	0	0	51
CCOC(=O)c1oc2ccccc2c1NC(=O)c1cccc(OC)c1	0	?	0	0	0	0
CCC(=O)c1ccc(OCC(O)Cn2cnc3ccccc32)cc1 (stereo unspecified)	0	0	0	1.9µM	0	0
COc1ccc(C2C(C(=O)NCc3ccccn3)CCC(=O)N2c2cc(OC)c(OC)c(OC)c2)cc1 (stereo unspecified)	94	0	0	12µM	-	40
Clc1ccc(-c2nnc(-c3ccc(Br)o3)o2)c(Cl)c1	0	-	0	0	0	15
COc1cc(/C=N/NC(=O)c2ccccc2O)ccc1OC(=O)CC1SC(=O)NC1=O (stereo unspecified)	58	0	0	0	0	30
C=CCc1ccc(OCCn2nnc3ccccc32)c(OC)c1	53	0	0	?	0	50
O=C1N[C@@H](Cc2c[nH]c3ccccc23)COC(=O)[C@@H](Cc2ccc(F)cc2)CC/C=C/C[C@@H]1CC(=O)N(CCO)Cc1ccccc1	-	-	0	-	-	-
COc1ccc(-n2nnnc2SCC(=O)Nc2ccccc2N2CCOCC2)cc1	0	?	0	0	0	0
CC(C)(C)C1CCC(OC(=O)CN2CCCCC2)CC1 (stereo unspecified)	0	0	0	0	0	0
COC(=O)C(C)n1cnc2c(nnn2-c2cccc(OC)c2)c1=O (stereo unspecified)	41.0	0	0	0	0	19.7
O=C(NC(=S)Nc1cccc(O)c1)C1CCCCC1	-	-	0	-	-	-
Cc1ccccc1NC(=O)N1CCCC1C(=O)NCc1cccs1 (stereo unspecified)	0	0	?	?	0	0
COc1ccc(S(=O)(=O)N2CCCCC2)cc1NC(=O)c1ccc(CS(C)(=O)=O)cc1	-	?	0	0	-	-
Cc1cc(=O)oc(C)c1C(=O)OCC(=O)c1ccc2ccccc2c1	52	-	0	0	0	30
COc1cc(OC)cc(-c2nc(-c3cccs3)no2)c1	0	0	0	0	-	43.6
CC1CN(Cc2cc(=O)n3ccsc3n2)CC(C)O1 (stereo unspecified)	0	0	0	12µM	0	0
CCC(=O)Nc1ccc(Nc2nc(C)c([N+](=O)[O-])c(Nc3ccc(NC(=O)CC)cc3)n2)cc1	0	?	0	0	0	0
C=CCN1C=C2C(=O)C(C)(OC(=O)C3CCCC3)C(=O)C=C2C=C1c1ccsc1 (stereo unspecified)	0	?	0	?	0	0
O=C(c1ccc2c(c1)OCO2)N(CC1CCCO1)C1(C(=O)NC2CCCC2)CCCCC1 (stereo unspecified)	0	12µM	0	?	0	0
CC(=O)[C@@]1(O)CC[C@H]2C3CCC4=CC(=O)CC[C@]4(C)C3CC[C@@]21C (stereo partly specified)	-	-	-	-	0	-
CCCCCSc1nnc(-c2cc(Br)ccc2N)c(=O)[nH]1	0	0	0	?	0	0
